Bioassay records (PubChem)
FBPA Giardia inh – inhibitors of Giardia lamblia fructose-1,6-bisphosphate aldolase; A8B2U2; purified Giardia FBPA; Potency, µM (doses to about 59.6 µM), most hits filed as inhibitors; actives 0.71% (n = 290,000); also: nearly all actives have a fitted effect of over 55% in size
Target sequence (A8B2U2 whole entry, looked up): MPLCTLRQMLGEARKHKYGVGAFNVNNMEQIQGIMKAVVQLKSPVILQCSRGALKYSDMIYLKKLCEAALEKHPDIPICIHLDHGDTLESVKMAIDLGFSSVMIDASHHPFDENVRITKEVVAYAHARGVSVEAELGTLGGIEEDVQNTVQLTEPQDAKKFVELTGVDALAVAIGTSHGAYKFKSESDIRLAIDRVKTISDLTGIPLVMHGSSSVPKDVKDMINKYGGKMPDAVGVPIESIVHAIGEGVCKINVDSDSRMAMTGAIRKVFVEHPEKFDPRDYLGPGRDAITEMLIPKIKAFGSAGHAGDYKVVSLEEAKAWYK
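40 nM FBPA preincubated 10 min at RT with compound (up to 57.5 uM final), then substrate plus GAPDH/TPI/NAD/arsenate coupling and diaphorase/resazurin added. Fluorescence read after 20 min at RT, 525/598 nm.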
TbPYK inhibitor – T. brucei pyruvate kinase inhibition; TbPYK enzyme, Kinase-Glo Plus ATP luminescence, 45 min; Q57TT1; actives 0.12% (n = 410,000); Potency, µM (highest dose often 76.8 µM), usual class: inhibitors; AID 624173; also: nearly all actives have a fitted effect of over 50% in size
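Readout: single end-point luminescence (Kinase-Glo Plus, 10 min). Reaction conditions were TbPYK/substrate plus 130 uM ADP, 45 min at RT, pH 7.2 TEA buffer. No-enzyme wells served as controls, and data were normalized before concentration-response fitting.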
LmPK inh – inhibitors of Leishmania mexicana pyruvate kinase; Potency, µM (highest dose often 57.5 µM), actives largely listed as inhibitors; Q27686; purified LmPK, Kinase-Glo ATP luminescence, 1 h; actives 0.37% (n = 290,000)
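In 50 mM imidazole pH 7.2 with 7 mM MgCl2, LmPK (0.1 nM) turned over PEP (0.5 mM) and ADP (0.1 mM) for 1 h at room temperature. Luciferase read-out of ATP.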
Sm TGR inh – S. mansoni TGR enzyme inhibition. Q962Y6. purified TGR, DTNB reduction, TNB absorbance 405 nm. Potency, µM (doses to about 114 µM), usual class: inhibitors. actives 3% (n = 360,000); also: nearly all actives have a fitted effect of over 60% in size
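Kinetic colorimetric format: TGR-catalysed, NADPH-driven DTNB reduction monitored via TNB absorbance. Enzyme dispensed at 20 nM; compound exposure 15 min at room temperature before reaction start.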
Shiga inhibitor – inhibitors of Shiga toxin in Vero cells. Vero cells, Shiga toxin protein synthesis inhibition reporter. actives 9.2% (n = 290,000). inhibition, % at 38.7 µM; in the data active = inhibition mostly above about 28%, no sharp cut-off; inactive = mostly below about 43%
Cycloheximide cs – counter-screen for Shiga toxin inhibitors: cycloheximide protein synthesis inhibition | cell reporter, cycloheximide protein synthesis inhibition counterscreen | max response, % | actives 12% (n = 300,000) | AID 2314; in the data active = max response mostly above about 13%, no sharp cut-off; inactive = mostly below about 14%; also: read at 38.3 µM for the half of the compounds with a filed dose
A number is an active result; i = inactive; ? = inconclusive; nt = no result given; + = active, no number; [ ] = remark or other dose. Only a selection was taken, and hits are over-represented in it overall. Unless noted, calls follow the shape of the dose curve; as a rule, active = well fitted curve in the direction sought with a large enough effect; inconclusive = small, poorly fitted or top-dose-only effect, or another doubt; inactive = no such curve, though single readings can be large; an effect the other way counts as inactive or inconclusive.

SMILES	FBPA Giardia inh	TbPYK inhibitor	LmPK inh	Sm TGR inh	Shiga inhibitor	Cycloheximide cs
N#Cc1ccc(C(=O)Nc2ccc3c(c2)N(C2CCCC2)C(=O)c2ccccc2S3)cc1	nt	i	nt	i	nt	nt
CC1CCC(NC(=O)C(=O)Nc2ccc3c(c2)OCO3)CC1 (configuration not stated)	nt	i	i	i	116	57
CC(=O)NCCc1ccc(C(=O)Cn2cnc3ccccc3c2=O)cc1	i	i	i	i	78.2	79.4
COc1ccc(N=Cc2c(O)c3ccccc3n2C(C)=O)cc1	?	i	i	28µM	i	14
O=c1cc(CSc2n[nH]c(-c3ccncc3)n2)nc2sccn12	i	i	i	i	i	i
O=C(CCN1CCN(Cc2ccccc2)CC1)NNC(=O)c1ccc(Cl)c(Cl)c1	nt	i	nt	nt	nt	nt
Cc1ccc(NC(=O)C(=O)NCC(c2cccnc2)N2CCN(Cc3ccccc3)CC2)cc1Cl (configuration not stated)	nt	i	nt	i	nt	nt
CCc1ccc(C(=O)COC(=O)c2cccs2)cc1	i	i	15.8µM	i	i	23.4
CC1=C(C)/C(=N/OC(=O)c2cccc([N+](=O)[O-])c2)C=CC1=O	?	i	i	11.2µM	90.1	56.0
Cc1ccc2c(=O)cc(C(=O)Nc3cccc(Cl)c3C)oc2c1C	nt	i	nt	i	nt	nt
COc1ccc(C2/C(=C(/O)c3ccc4c(c3)CC(C)O4)C(=O)C(=O)N2CCCN2CCOCC2)cc1 (configuration not stated)	i	i	i	?	i	18.6
COc1cc(C(=O)N/N=C(\C)Cn2nc([N+](=O)[O-])cc2C)ccc1O	i	i	i	i	i	i
O=C(C[n+]1ccccc1)Nc1ccccc1Br	?	i	i	0.1µM	53	24
CCCCc1n[nH]c(=S)n1Cc1ccc(Cl)cc1	i	10µM	?	i	i	i
Nc1c(C(=O)Nc2ccccc2)sc2ncc([N+](=O)[O-])cc12	i	i	i	i	i	i
COc1ccc(/C=C2/SC(=O)NC2=O)cc1	i	i	?	i	52	39
COC(=O)CCCC1=CC2=C(c3ccccc3)C(=O)C(C)(OC(=O)C3CCCC3)C(=O)C2=CO1 (configuration not stated)	i	nt	nt	nt	nt	nt
CCOc1ccc(-c2nc(CSc3nnc(N)s3)cs2)cc1OC	i	i	i	i	85	33
CC(=O)Nc1c(I)c(C(=O)O)c(I)c(N(C)C(C)=O)c1I	nt	i	nt	nt	nt	nt
COc1cc(/C=N/NC(=O)CSc2ccccn2)ccc1OC(C)C	i	i	i	i	68	39
Cc1cccc(CNC(=O)CCCN2C(=O)CCn3nc(-c4cccn4C)cc32)c1	nt	i	nt	i	nt	nt
Cc1ccnc(N(C(=O)Nc2ccccc2)C2=NCC(C)(C)S2)c1	i	i	i	i	59	43
CCOCCCn1c(=N)c(C(=O)NCc2cccnc2)cc2c(=O)n3cc(C)ccc3nc21	nt	i	nt	i	nt	nt
O=C1CCCC/C1=C/Nc1cccc(C(F)(F)F)c1	i	i	i	nt	50	48
O=C1c2ccccc2C(=O)C1(c1ccccc1)N1CCN(c2cccc(C(F)(F)F)c2)CC1	nt	i	nt	i	nt	nt
SMILES	FBPA Giardia inh	TbPYK inhibitor	LmPK inh	Sm TGR inh	Shiga inhibitor	Cycloheximide cs
O=[N+]([O-])c1cccc(-c2noc(COc3ccccc3)n2)c1	i	i	i	i	i	27
C/C(=N\NC(=O)c1nn(C)cc1Br)c1cccc(NC(=O)C2CCCC2)c1	i	i	i	i	102	65
N=C1c2ccccc2CN1c1ccc(F)c([N+](=O)[O-])c1	i	i	i	i	i	i
CCOC(=O)c1c(-c2ccccc2)oc2ccc(OCc3ccccc3Br)cc12	nt	i	nt	i	nt	nt
CCCC(=O)Nc1ccc(C2C(=O)c3ccccc3C2=O)cc1	i	i	?	i	i	12
NC(=O)CN1C(=O)/C(=c2\sc3nc(=O)c(Cc4ccccc4)nn3c2=O)c2ccccc21	?	?	i	0.355µM	i	i
C=CCOc1ccc(C2C(C(=O)c3ccco3)=C(O)C(=O)N2c2nnc(C)s2)cc1 (configuration not stated)	?	i	i	i	71	23
CCNC(=S)NNC(=O)c1cccc(Br)c1	i	i	i	i	i	i
CC(C)N(CCO)C(=O)CCc1nnc(Cc2cccc(C(F)(F)F)c2)o1	i	i	i	i	i	19
COc1ccc(CC(=O)O/N=C(\N)c2ccncc2)cc1	i	i	i	i	82	15
COc1ccc2c(c1)CCc1c-2n[nH]c1C(=O)NCCC(C)C	i	i	i	i	88.1	42.7
CCN1c2ccccc2-c2nc(SCC(=O)Nc3cc(F)ccc3F)ncc2S1(=O)=O	nt	i	nt	i	nt	nt
CC(=O)NC(C)(CC(=O)c1ccccc1)c1ccccc1 (configuration not stated)	nt	i	nt	nt	nt	nt
Cc1ccc(CC(=O)NCc2ccc3c(c2)OCO3)cc1	i	i	i	i	i	i
C/C(=N/N=C(\C)c1ccccc1O)c1ccccc1O	i	i	i	i	38.5	24.0
COc1ccc(-c2nc3c(c4c2C[C@H](c2ccccc2)OC4)CN(C(=O)c2cc(I)ccc2F)CC3)c(C)c1	i[12.9 µM]	nt	i[11.5 µM]	nt	nt	nt
CC(=O)N1c2ccccc2C(=O)C1N(C)c1ccc(C)cc1 (configuration not stated)	i	i	i	i	45	33
CCOc1ccccc1N1CC(C(=O)NC2CCCCCC2)CC1=O (configuration not stated)	nt	i	nt	nt	nt	nt
O=C(Nc1ccc(Br)cc1)N1CCCC(O)C1 (configuration not stated)	i	i	i[11.5 µM]	i	i	24
Cc1ccc(/C=C/S(=O)(=O)NCC(=O)OCC(=O)Nc2ccc(C(N)=O)cc2)cc1	nt	i	nt	i	nt	nt
Cc1cc(C)cc(NC(=O)C2CCCN(c3nnc(-n4c(C)ccc4C)s3)C2)c1 (configuration not stated)	nt	i	nt	i	nt	nt
Cc1ccccc1OCCn1c(CCNC(=O)C2CCCCC2)nc2ccccc21	nt	i	nt	i	i	i
CCSc1nnc(NC(=O)c2cccs2)s1	i	i	i	i	100.8	35.0
CCc1ccc(NC(=O)c2n[nH]c(=O)c3ccccc23)cc1	i	i	i	i	79.4	36.0
CCOC(=O)c1sc(NCC2CCCO2)nc1C (configuration not stated)	i	i	i	i	i	+
SMILES	FBPA Giardia inh	TbPYK inhibitor	LmPK inh	Sm TGR inh	Shiga inhibitor	Cycloheximide cs
COc1ccc(/C=C/C(=O)c2ccc(O)cc2O)cc1	i	nt	nt	nt	nt	nt
Cc1oc2cc3c(C(=O)N4CCCCC4)c(C)oc3cc2c1C(=O)N1CCCCC1	i	i	i	i[11.4 µM]	i	53.4
O=C1C(=O)N(c2nccs2)C(c2ccccc2)/C1=C(\O)c1ccc2c(c1)OCCO2 (configuration not stated)	nt	nt	i	i	i	i
N/C(=N/OC(=O)c1cccc([N+](=O)[O-])c1)c1cccc([N+](=O)[O-])c1	i	i	i	nt	i	i
Cc1nc(N)sc1N=Nc1ccc(Br)cc1	i	i	i	i	127	65
COc1ccc(-c2cnc3c(NC(C)=O)cc(-c4cccc(C(=O)N(C)C)c4)cn23)cc1OC	nt	i	nt	nt	nt	nt
Clc1ccc(-c2nc3nc4ccccc4nc3n2Cc2ccco2)cc1	i	i	i	20µM	82.3	52.2
Cc1ccc(C(=O)Cn2nc(C(=O)O)c3ccccc3c2=O)cc1C	i	i	i	i	i	i
Cc1ccc(F)cc1NC(=O)CCc1c(C)nn(-c2ccc(N3CCCCC3)nn2)c1C	nt	i	i	i	i	31
